Measurements as given in PubChem BioAssay AID651820 (National Center for Advancing Translational Sciences (NCATS), 2012).
The campaign covered roughly 340,000 compounds. About 12,000 (3.5%) were called active. A call without a number means that no potency is given here. Roughly 18% stayed inconclusive and do not appear here. Calls follow the shape of the dose curve; as a rule, active = well fitted inhibition curve with a large enough effect; inconclusive = small, poorly fitted or top-dose-only effect, or another doubt; inactive = no such curve, though single readings can be large or run the other way. Many of the other results were omitted from the sample, so actives are more common in it than they were.

Test: qHTS Assay for Inhibitors of Hepatitis C Virus (HCV)
Conditions: Huh7.5.1 HCVcc-Cre infection, luciferase reporter, 44 h; series mostly up to 41.8 µM
Outline: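 Antiviral activity was scored by luciferase reporter output from cells infected with HCVcc-Cre (~0.5 moi) in presence of compound, 44 h infection period, cells seeded 1,000/well 4 h prior.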
Potency is read from the fitted curve at half-maximal effect.

| SMILES | Potency |
| --- | --- |
| C[C@H](NC(=O)c1ccccc1Cl)C(=O)OCC(=O)N1CCN(c2ccccc2)CC1 | inactive |
| O=C(COc1ccc(F)cc1Br)NCC1COc2ccccc2O1 (centres undefined) | inactive |
| CSc1nsc(NC(=O)Nc2ccccc2)n1 | inactive |
| COc1ccccc1C(c1nnnn1C(C)(C)C)N1CCN(Cc2ccccc2)CC1 (centres undefined) | inactive |
| COc1cnc(-c2ccccn2)nc1Oc1ccc(C(C)(C)C)cc1 | 10 µM (active) |
| NC(=S)NN=C1CCCC(C(F)(F)F)C1 (centres undefined) | inactive |
| O=S(=O)(Nc1ccc(O)c2ccccc12)c1ccc(OC(F)(F)F)cc1 | inactive |
| Cc1cc2nnc(SCC(=O)N3CCN(c4ccccc4)CC3)n2c(N)n1 | inactive |
| COc1ccccc1NC(=O)N(O)C1(C#N)CCCCC1 | inactive |
| O=C(c1ccc2c(c1)C(=O)N(Cc1ccncc1)C2=O)N1CCN(S(=O)(=O)c2ccc(OC(F)(F)F)cc2)CC1 | inactive |
| N#Cc1ccc(C2=CC(=O)C[C@H](c3ccc(Cl)cc3)C2)cc1 | inactive |
| O=c1ccc(S(=O)(=O)N2CCCC2)cn1Cc1nc(-c2ccccc2)no1 | inactive |
| CCN(CC)C(=O)CN(c1cccc([N+](=O)[O-])c1)S(=O)(=O)c1ccccc1 | inactive |
| O=C(O)C(c1cccs1)C1(O)CCCCC1 (centres undefined) | inactive |
| COc1ccc([C@H]2CC(=O)C=C(/C=C/c3ccc(Cl)cc3)C2)cc1 | inactive |
| CCOc1cccc(/C=C/c2ccc3ccccc3n2)c1OC(C)=O | 11.2 µM (active) |
| CC(=O)Nc1ccc(OCC(O)CN2CCN(c3ccccc3Cl)CC2)cc1 (centres undefined) | inactive |
| COc1ccc(CNC(=O)COC(=O)C(CCSC)N2C(=O)c3ccccc3C2=O)cc1 (centres undefined) | inactive |
| CCOc1ncccc1C(=O)NNC(=O)c1cccc(S(=O)(=O)Nc2ccccc2OC)c1 | inactive |
| COc1ccc(C2(C)ON(c3ccccc3C(F)(F)F)C2=O)cc1 (centres undefined) | inactive |
| CC(=O)Nc1ccc(-c2csc(NC(=O)Nc3ccccc3)n2)cc1 | 10 µM (active) |
| O=[N+]([O-])c1ccc(C=NN=Cc2ccc([N+](=O)[O-])cc2)cc1 | inactive |
| Cc1cc(C(=O)O)ccc1[N+](=O)[O-] | inactive |
| CCOc1cc(/C=N/O)cc(Br)c1OC | 8.91 µM (active) |
| CCc1noc(C)c1C(=O)Nc1nc2ccc(OC)cc2s1 | inactive |
| Cc1ccc(S(=O)(=O)N2CCOCC2)cc1C(=O)Nc1ccccc1N1CCCC1 | inactive |

| SMILES | Potency |
| --- | --- |
| CN(C)c1cc[n+](Cc2ccccc2)cc1 | 0.891 µM (active) |
| CN(CC(=O)Nc1cccc(F)c1)C(=O)CC1CCCC1 | inactive |
| COc1ccc(CCC(=O)c2ccc(OC)cc2)cc1 | inactive |
| COc1ccc(CCOC2OC(CO)C(OC(=O)/C=C/c3ccc(O)c(OC)c3)C(O[C@H]3O[C@@H](C)[C@H](O)[C@@H](O)[C@H]3O)C2O)cc1O (some centres undefined) | inactive |
| COc1cc2c3c(c1)/C(=C1/SC(=S)NC1=O)C(=O)N3C(C)(C)C=C2C | 25.1 µM (active) |
| O=C(Nc1ccc(N2CCN(C(=O)C3CC3)CC2)cc1)c1cccs1 | inactive |
| O=C(Cc1ccccc1)NC(=S)Nc1ccc(N2CCCCC2)cc1 | inactive |
| COc1ccc(NC(=O)N2CCC3(CC2)OCCO3)c(OC)c1 | inactive |
| Nc1nc(NCCCN2CCOCC2)nc(Nc2ccccc2)c1[N+](=O)[O-] | inactive |
| COc1ccc(C)cc1NC(=O)c1cc(-c2ccccc2)nc2c1cnn2C(C)C | inactive |
| C#CCOCCOCCOCCNc1nc(N2CCN(C(=O)Cn3cc(CCCCN)nn3)CC2)nc(N2CCN(C(=O)[C@H](CCCCN)n3cc(CCC(=O)O)nn3)CC2)n1 | inactive |
| CC(C)(C)C(=O)Nc1cccc(-c2ccc[nH]2)n1 | inactive |
| CC(C)c1ccc(/C=C/C(=O)NCCCN2CCOCC2)cc1 | inactive |
| O=C(NC1C2CC3CC(C2)CC1C3)c1ccc(N2CCNCC2)c([N+](=O)[O-])c1 (centres undefined) | inactive |
| N=c1c2c(-c3ccccc3)c(-c3ccccc3)oc2ncn1Cc1ccco1 | 6.31 µM (active) |
| CC(C)C[C@H]1CN([C@@H](CC(C)C)CN2CCC[C@@H]2CN2C(=O)C(=O)NC[C@@H]2Cc2ccccc2)C(=O)C(=O)N1CCc1ccccc1 | inactive |
| COc1ccccc1NC(=O)CSc1nc2sc3c(c2c(=O)n1-c1ccccc1)CCN(C)C3 | inactive |
| CCOc1cc(C(=S)N2CCOCC2)ccc1O | inactive |
| O=C(COC(=O)c1ccc2c(c1)OCCO2)NCc1ccccc1Cl | inactive |
| Cc1csc(NC(=O)c2ccc(C)s2)n1 | inactive |
| Cc1ccc2nc(/C(C#N)=C\c3ccc(OC(=O)c4cccs4)cc3)[nH]c2c1 | 1.78 µM (active) |
| CCCCNC(=O)N(O)C1N(/N=C/c2ccc(N(C)C)cc2)C(=S)SC1(C)C (centres undefined) | inactive |
| Cc1ccccc1NC(=O)NNC(=O)OC(C)(C)C | inactive |
| COc1ccc(NC(=O)CNc2cc(S(=O)(=O)N3CCOCC3)ccc2N2CCOCC2)c(OC)c1 | inactive |
| O=C(O)c1ccc(Cn2c(=S)[nH]c3cc(Cl)ccc3c2=O)cc1 | inactive |
| O=C(Nc1ccc(N2CCN(C(=O)c3ccccc3)CC2)c(Cl)c1)c1ncn[nH]1 | inactive |

| SMILES | Potency |
| --- | --- |
| COc1cccc(CNS(=O)(=O)c2ccc3c(c2)CC(C)N3C(=O)C2CCC2)c1 (centres undefined) | 6.31 µM (active) |
| C=CCn1c(=N)n(CC(O)COc2ccc(OC)cc2)c2ccccc21 (centres undefined) | 5.62 µM (active) |
| Cc1nc2ccccc2c2oc(C(=O)NCCCN3CCC(C)CC3)cc12 | inactive |
| COc1ccc(NC(=O)c2cccc(Cl)c2)c[n+]1[O-] | 3.16 µM (active) |
| COc1ccc(/C=C2/C(=O)N(c3ccccc3)N=C2C)c(OC)c1 | inactive |
| O=C(COC(=O)c1ncc(Cl)c(Cl)c1Cl)NCc1ccccc1 | inactive |
| CCOc1ccc(S(=O)(=O)N2CCCCC2)cc1NC(=O)CN1CCCC1c1cccs1 (centres undefined) | 4.47 µM (active) |
| CC1(C)Cc2cccc(OCC(=O)NCc3ccccc3)c2O1 | inactive |
| Cc1ccc(C(=O)OCC(=O)N2CCCCCC2)cc1S(=O)(=O)N1CCOCC1 | inactive |
| O=C(NNC(=O)c1ccc(-c2ccccc2)cc1)Nc1ccccc1 | inactive |
| O=C(CSc1ncnc2sccc12)NC1CCS(=O)(=O)C1 (centres undefined) | inactive |
| CCOC(=O)C1CCN(c2ccc(C(=O)O)cc2[N+](=O)[O-])CC1 | inactive |
| CCOC(=O)CSc1nc2c(c(=O)n(C)c(=O)n2C)n1Cc1ccccc1F | inactive |
| Cc1ccc(S(=O)(=O)N2CCN(c3ncnc4ccccc34)CC2)cc1 | 8.91 µM (active) |
| CCN(C[C@H]1N[C@@](CC)(C(=O)OC)[C@H]2C(=O)N(Cc3ccccc3)C(=O)[C@@H]12)S(=O)(=O)c1ccccc1 | inactive |
| CCS(=O)(=O)N1CCCC(C(=O)NCc2ccc(C)cc2)C1 (centres undefined) | inactive |
| Cc1ccc(S(=O)(=O)N2CCCC(C(=O)N3CCN(C)CC3)C2)cc1 (centres undefined) | inactive |
| Cc1cc(C(=O)NNC(=O)c2ccccc2O)c(C)o1 | inactive |
| O=C(COC(=O)c1ccc2ncsc2c1)Nc1ccc(Cl)cc1 | inactive |
| COc1ccc(-c2cc(C(=O)NCCCN3CCOCC3)no2)cc1 | inactive |
| COc1ccc(C(=O)Nc2cc(S(=O)(=O)N3CCCC3)ccc2Cl)cc1 | inactive |
| O=C(/C=C/c1ccc(F)cc1)Nc1cccc(S(=O)(=O)Nc2cccc(C(F)(F)F)c2)c1 | inactive |
| CSCCC(NC(=O)COc1ccccc1)C(=O)OCc1ccc(Cl)cc1 (centres undefined) | inactive |
| CCN(c1ccccc1)S(=O)(=O)c1cc(C(=O)NCc2ccccn2)ccc1C | inactive |
| COc1ccc(CCNc2ncnc3nc[nH]c23)cc1OC | 11.2 µM (active) |
| CCOC(=O)C1=C(c2ccccc2)NC(=O)NC1c1cc(OCC)c(O)c([N+](=O)[O-])c1 (centres undefined) | inactive |

| SMILES | Potency |
| --- | --- |
| COc1ccc(S(=O)(=O)Nc2ccc3oc(C)c(C(C)=O)c3c2)cc1 | 7.94 µM (active) |
| Cc1c(-c2cccc(Cl)c2)nc2ccccc2c1C(=O)OCC(=O)N(C)C1CCS(=O)(=O)C1 (centres undefined) | 3.55 µM (active) |
| COc1ccc(C2CC(c3cccs3)=NN2C(=O)CCC(=O)O)cc1OC (centres undefined) | inactive |
| c1coc(CNc2ncnc3ccccc23)c1 | 3.55 µM (active) |
| CN(C)c1nc(N)nc(CSc2ccccn2)n1 | inactive |
| CN(C)C(CNC(=O)c1cccc(S(=O)(=O)Nc2ccc(Br)cc2)c1)c1ccco1 (centres undefined) | inactive |
| CS(=O)(=O)c1ccc(Cl)c(NC(=O)COC(=O)c2cccc(S(=O)(=O)N3CCCC3)c2)c1 | inactive |
| CCOC(=O)c1ccccc1NC(=O)c1c(N)n(C)c(=O)[nH]c1=O | inactive |
| COc1ccc(Br)cc1CN(C)C(=O)C1CC(=O)N(C2CCCC2)C1 (centres undefined) | inactive |
| COc1ccc(-c2cc(C(F)(F)F)nc(S(C)(=O)=O)n2)cc1OC | 10 µM (active) |
| Cc1ccc(C(c2nnnn2C(C)(C)C)N2CCc3ccccc3C2)cc1 (centres undefined) | inactive |
| CCC1CCCCN1C(=S)NC(=O)c1ccco1 (centres undefined) | inactive |
| CCOc1ccc(S(=O)(=O)Nc2cccc(C(=O)NCC3(N4CCCCC4)CCCCC3)c2)cc1 | 12.6 µM (active) |
| CCn1nc(NC(=O)c2ccco2)c2cc3ccc(C)cc3nc21 | 10 µM (active) |
| Cc1ccccc1NC(=S)NNC(=O)c1cccc(Br)c1 | inactive |
| COc1ccc(CCNC(=O)COC(=O)c2cc(=O)c3ccccc3o2)cc1 | inactive |
| CCCS(=O)(=O)N1CCCC(C(=O)N2CCN(c3ccccc3)CC2)C1 (centres undefined) | inactive |
| COc1cccc(C(=O)Nc2ccc(N3CCCC3)cc2)c1 | 11.2 µM (active) |
| CCc1ccc(-c2nn(-c3ccccc3)cc2CSC(=N)N)cc1 | 10 µM (active) |
| COc1cc(/C=C/C(=O)OCC(=O)c2ccccc2)cc(OC)c1OC | inactive |
| O=C(CNc1ccccc1N1CCCC1=O)Nc1cc(Cl)ccc1-n1cncn1 | inactive |
| N#Cc1ccc(C(=O)OCC(=O)NC(=O)NC2CCCCC2)cc1 | inactive |
| CC(=O)NC12CC3CC(C1)CC(C(=O)N1CCN(S(=O)(=O)c4cccs4)CC1)(C3)C2 | inactive |
| C=CCNc1scc(-c2ccccc2)[n+]1CC=C | inactive |
| Cc1ccc(C(=O)NCCNC(=O)c2cnccn2)cc1 | inactive |
| O=C(COC(=O)c1cnccn1)Nc1ccc(Cl)cc1C(F)(F)F | inactive |
